TDP1 cell noCPT: qHTS for Inhibitors of human tyrosyl-DNA phosphodiesterase 1 (TDP1): qHTS in cells in absence of CPT. actives 15% (n = 420,000). Potency, µM (series often up to 46.2 µM), for inactives: at the highest dose activity change, negative = growth inhibition, usual class: inhibitors. DT40 Tdp1-/- hTDP1 cells, no CPT, ATP luminescence, 48 h. AID 686978, 2013; also: potency is read from the fitted curve at half-maximal effect; nearly all actives have a fitted effect of over 55% in size
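Chicken DT40 Tdp1-/- cells stably complemented with human TDP1 were seeded at 400 cells/well with DMSO in place of 20 nM camptothecin. After compound pinning, cells grew at least 48 hr at 37 °C; viability read by CellTiter-Glo luminescence.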
IL-1B inflam inh: qHTS for Inhibitors of Inflammasome Signaling: IL-1-beta AlphaLISA Primary Screen. THP-1 LPS/ATP IL-1B secretion, AlphaLISA, 16 h; active compounds read low. activity change, % at 57.5 µM. actives 4.7% (n = 360,000). AID 743279, 2014; in the data active = activity change below about -50%; inconclusive = mostly about -30% to -49%
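Secreted IL-1B measured by AlphaLISA bead assay after 16 h compound exposure of THP-1 cells; compounds (final up to 57.5 uM) added 1 h before LPS (250 ng/mL) and ATP (1.25 mM) stimulation; lower signal means less secretion.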
VP16 counter: VP16 counterscreen qHTS for inhibitors of ROR gamma transcriptional activity | Drosophila S2 Gal4-VP16 UAS-luciferase, luminescence, 20 h | Potency, µM (titrated, usually from 53.6 µM), inactives show at the highest dose activity, negative = inhibition, usual class: inhibitors | actives 3.5% (n = 310,000) | AID 2546, 2010;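 also: Gal4-VP16 expression switched on by copper sulfate through the metallothionein promoter; potency is read from the fitted curve at half-maximal effect; nearly all actives have a fitted effect of over 50% in size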
ELG1 DNA repair: qHTS screen for small molecules that inhibit ELG1-dependent DNA repair in human embryonic kidney (HEK293T) cells expressing luciferase-tagged ELG1; HEK293T ELG1-luciferase reporter, luminescence, 16 h; DNA damage induced by 5-fluorouridine; Potency, µM (titrated, usually from 46.1 µM), inactives show top-dose activity change, negative = inhibition, most hits filed as inhibitors; actives 2.3% (n = 330,000); also: potency is read from the fitted curve at half-maximal effect; nearly all actives have a fitted effect of over 55% in size
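In this reporter screen, reduction of luminescence relative to DMSO vehicle indicated activity. Compounds and 5-fluorouridine were added together to 2,000 cells per well, incubated for 16 hr at 37 °C, then developed with ONE-Glo.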
RORgamma inh: qHTS for inhibitors of ROR gamma transcriptional activity; Nuclear receptor ROR-gamma (Mus musculus), P51450; Drosophila S2 Gal4-RORgamma UAS-luciferase reporter, 20 h; Potency, µM (doses to about 53.6 µM), for the others: at the top dose activity change, negative = inhibition, actives largely listed as inhibitors; actives 5.4% (n = 310,000); AID 2551, 2010; also: potency is read from the fitted curve at half-maximal effect; nearly all actives have a fitted effect of over 60% in size
Target sequence (P51450 whole entry, looked up, the tested form may be a part): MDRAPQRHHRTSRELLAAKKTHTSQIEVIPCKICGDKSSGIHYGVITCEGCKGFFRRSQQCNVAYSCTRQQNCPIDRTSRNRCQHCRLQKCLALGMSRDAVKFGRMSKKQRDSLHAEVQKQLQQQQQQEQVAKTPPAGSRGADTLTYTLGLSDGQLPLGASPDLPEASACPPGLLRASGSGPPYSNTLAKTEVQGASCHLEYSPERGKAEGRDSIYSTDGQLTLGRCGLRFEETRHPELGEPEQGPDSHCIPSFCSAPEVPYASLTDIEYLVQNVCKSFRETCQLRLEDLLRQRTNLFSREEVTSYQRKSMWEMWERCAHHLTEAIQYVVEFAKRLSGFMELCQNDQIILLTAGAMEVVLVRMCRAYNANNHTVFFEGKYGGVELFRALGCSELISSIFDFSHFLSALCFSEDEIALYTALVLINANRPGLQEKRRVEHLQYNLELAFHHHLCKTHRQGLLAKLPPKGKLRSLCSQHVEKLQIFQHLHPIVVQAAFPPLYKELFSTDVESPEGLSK
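Stably transfected Drosophila Schneider cells are the test system, with ROR gamma fused to Gal4 and luciferase under UAS control; luminescence is read after 20 hr of 700 uM copper sulfate induction at ambient temperature.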
TDP1 cell CPT: qHTS for Inhibitors of human tyrosyl-DNA phosphodiesterase 1 (TDP1): qHTS in cells in presence of CPT. Potency, µM (titrated, usually from 46.2 µM), for inactives: top-dose activity change, negative = growth inhibition, actives largely listed as inhibitors. actives 12% (n = 420,000). chicken DT40 Tdp1-/-;hTDP1 cells + 20 nM CPT, ATP luminescence, 48 h; also: potency is read from the fitted curve at half-maximal effect; nearly all actives have a fitted effect of over 55% in size
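Chicken DT40 Tdp1-/- cells stably complemented with human TDP1 were seeded at 400 cells/well in medium containing 20 nM camptothecin, exposed to pin-transferred compounds, and grown at 37 °C for at least 48 hr. Viability was read as ATP luminescence.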
Starred values were filed as active, the others as inactive; u = inconclusive; x = not tested or not shown; ! = a repeat was not active; [ ] = dose if it differs, or a comment. Sampled rows, rich in hits. Any-hit rate of the full collection: about 21%. Unless noted, calls follow the shape of the dose curve; as a rule, active = well fitted curve in the direction sought with a large enough effect; inconclusive = small, poorly fitted or top-dose-only effect, or another doubt; inactive = no such curve, though single readings can be large; an effect the other way counts as inactive or inconclusive. % is scaled to controls: 0 for no effect and ±100 for the full control effect.

SMILES | TDP1 cell noCPT | IL-1B inflam inh | VP16 counter | ELG1 DNA repair | RORgamma inh | TDP1 cell CPT
C[C@@H]1CC[C@@]2(OC1)O[C@H]1C[C@H]3[C@@H]4CC[C@H]5C[C@@H](O)CC[C@]5(C)[C@H]4CC(=O)[C@]3(C)[C@H]1[C@@H]2C | -10.2%[21.1 µM] | x | x | x | x | 17.2%[21.1 µM]
CCc1nc2ccc(C(=O)N3CCN(S(=O)(=O)CC)CC3)cn2c1N(C)Cc1cccs1 | u | 5.5 | x | x | x | u
COc1ccc2nc3n(c(=O)c2c1)-c1ncccc1C(=O)NC3C (stereo unspecified) | u | 26.2 | x | x | x | 3.8%
COc1ccccc1CNC(=O)COC(=O)C1CCN(S(=O)(=O)c2c(Cl)cccc2Cl)CC1 | 6.5% | 49.1 | x | x | x | -1.1%
S=c1[nH]nc(CSc2nc3ccccc3s2)n1Cc1ccccc1 | -9.0% | 24.7 | -10.8% | -12.1% | 3.98µM* | 2.3%
O=C(CSc1nc(C(F)(F)F)cc(=O)[nH]1)N1CCCC1 | -11.1% | 8.6 | x | 9.8% | x | -8.0%
CCOc1ccc(-c2nn(CC(=O)NC3CCCC3)c3c2cnc2ccc(C)cc23)cc1 | 2.7% | x | x | x | x | -2.5%
COc1ccc(C(=O)NCCCNC(=O)c2ccccn2)cc1Br | 1.2% | 20.3 | -2.6% | 20.2% | 1.3% | -14.8%
COc1ccc(C)cc1NCC(=O)Nc1ccc(C(C)(C)C)cc1 | u | 0.0 | 1.8% | -1.8% | u | u
Cc1ccccc1-c1noc(CSc2nnc(-c3ccncc3)n2-c2ccc(F)cc2)n1 | 14.6µM* | x | x | x | x | u
COc1ccc(NC(=S)NC(NC(=O)c2cccc(Cl)c2)C(Cl)(Cl)Cl)c([N+](=O)[O-])c1 (stereo unspecified) | u | -59.8* | u | 16.4µM* | u | u
CCc1ccc(-c2cn3c(n2)sc2cc(C(=O)NCC(C)c4ccccc4)ccc23)cc1 (stereo unspecified) | -15.0% | x | x | x | x | u
CCOC(=O)C(Cc1ccnc2ccccc12)=NO | u | 22.8 | x | x | x | u
CCn1c(COc2cccc(C)c2)nnc1SCC(=O)NC1CCCC1 | u | 11.7 | -0.8% | -5.2% | 19.4% | u
O=C(N/N=C/c1cc([N+](=O)[O-])ccc1O)C(O)(c1ccccc1)c1ccccc1 | 16.4µM* | 182.5 | 0.891µM* | -6.8% | 0.891µM* | u
CC(C)n1c(=N)c(C(=O)NC2CCCCC2)cc2c(=O)n3ccccc3nc21 | -0.3% | x | x | x | x | 1.5%
C=C(C)C(=O)NNc1ccccc1 | 7.31µM* | 3.5 | u | -6.3% | u | 5.17µM*
COc1ccc(/C=C/C(=O)Nc2ccc3nc(N4CCC(C)CC4)cc(C)c3c2)cc1OC | 4.61µM* | x | x | x | x | 4.11µM*
Cc1ccc([C@H]2C[C@@H](n3cc(COC(=O)c4ccccc4)nn3)[C@H](O)CN2C(=O)c2cccs2)cc1 | u | 19.1 | x | x | x | -18.2%
COCCNC(=O)CN(C(=O)Cn1nnc2ccccc21)c1cc(C)cc(C)c1 | -11.4% | -0.7 | 4.9% | 14.1% | -8.8% | -15.9%
N#Cc1ccccc1NC(=O)CN1CCN(c2ccccn2)CC1 | -0.2% | 9.4 | 1.5% | -0.5% | -0.1% | 27.8%
COc1ccccc1CC(=O)Nc1ccc2nc(N3CCC(C)CC3)cc(C)c2c1 | u | x | x | x | x | -21.3%
COc1cc(/C=C2\CCC/C(=C\c3ccc(O)c(OC)c3)C2=O)ccc1O | 8.2µM* | -94.7* | -28.4% | u | -24.4% | 7.08µM*
CN(N=O)C(=O)N[C@H]1C(O)C(O)C(CO)O[C@@H]1O (stereo partly specified) | -12.1% | x | -1.8% | x | -1.2% | 0.5%
CCN(CC)S(=O)(=O)c1ccc(NC(=O)CCNC(=O)c2ccccc2)cc1 | u | 4.7 | 7.6% | 7.1% | 4.6% | -5.4%
SMILES | TDP1 cell noCPT | IL-1B inflam inh | VP16 counter | ELG1 DNA repair | RORgamma inh | TDP1 cell CPT
CC(C)(C)C1(O)CC(C(F)(F)F)=NN1C(=O)CCc1ccccc1 (stereo unspecified) | -19.1% | 0.0 | -23.0% | 4.0% | -26.1% | -18.1%
O=C(Nc1cc(F)ccc1F)N1CCC(CN2CCCC2)CC1 | -11.2% | x | x | x | x | -4.5%
COc1cc2c(-c3ccc(O)cc3)nc3c(c(C)nn3-c3ccccc3)c2cc1OC | 18.4µM* | 22.2 | u | 9.2µM* | 8.2%[10 µM] | 11.6µM*
c1ccc2c(c1)Sc1cnccc1N2CC1CO1 (stereo unspecified) | 10.3µM* | -11.2 | x | x | x | 4.11µM*
COc1ccc(CNC(=O)CN(C)S(=O)(=O)c2ccc3c(c2)c(=O)n(C)c(=O)n3C)cc1 | 16.4µM*! | 28.3 | 6.7% | 4.4% | -3.3% | u
Cc1ccc(-c2noc(C3CCCN(C(=O)c4ccccc4Br)C3)n2)cc1 (stereo unspecified) | 20.6µM* | 5.2 | u | u | u | u
COc1ccccc1NC(=O)C(=O)N/N=C(\C)CC(=O)Nc1ccc(OCc2ccccc2)cc1 | u | 3.9 | -5.8% | u | -40.4% | -26.4%
CCSC(=O)N1c2ccc(OC)cc2C=CC1C#N (stereo unspecified) | 0.0052µM* | -6.9 | x | x | x | 0.0082µM*
Cc1cccc(NC(=S)NCc2ccc(F)cc2)c1C | -8.2% | -10.3 | 5.01µM* | 13.7% | 3.55µM* | -3.9%
CN1CCN(c2ccc3c(c2)OC[C@@H](Cc2ccccc2)NS3(=O)=O)CC1 | u | 0.0 | x | x | x | -17.0%
COCC(C)N=C1NN=C(c2cccs2)C(CC(=O)O)S1 (stereo unspecified) | -5.1% | 35.8 | 11.2µM* | 3.7% | 2µM* | 4.3%
CC(C)N(Cc1nccn1C)C(=O)c1ccc2oc(Cc3ccccc3)nc2c1 | u | 24.7 | -11.5% | 22.7% | -10.7% | 20.6µM*
Cn1c(SCc2ccccc2)nc(N)c(N=O)c1=O | 14.6µM* | u | x | x | x | u

Source: PubChem BioAssay (National Center for Advancing Translational Sciences (NCATS))
